# Laboratory results published in PubChem BioAssay (NCI).
# Compounds without any hit were thinned out: in the full panel of roughly 79,000, 15% have a hit. Values without a mark were called inactive. The source made the active and inactive calls. Cut-off read from the data, not from the text of the source: active = growth inhibition above about 70%; inactive = the rest.
# How the values were obtained:
# [1] = NCI Yeast Anticancer Drug Screen. Data for the rad50 strain (AID 155);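 note: 0% = growth of vehicle-only cultures of the same strain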; conditions: S. cerevisiae rad50 strain growth inhibition, hits give high values
# How it was run: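 Growth of the mutant yeast was measured after compound exposure and referenced to vehicle-treated cultures.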
# [2] = NCI Yeast Anticancer Drug Screen. Data for the mec2-1 strain (AID 157); conditions: S. cerevisiae mec2-1 strain, hits give high values
# How it was run: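 Mutant yeast (mec2-1) grown with compound; growth inhibition relative to vehicle control reported.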
# [3] = NCI Yeast Anticancer Drug Screen. Data for the sgs1 mgt1 strain (AID 161);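 note: 0% = growth of cultures given vehicle only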; conditions: S. cerevisiae sgs1 mgt1 strain, hits give high values
# How it was run: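 Percent growth inhibition was derived by comparing compound-exposed mutant yeast with vehicle-exposed cultures. The strain carries alterations in DNA damage repair.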
# [4] = NCI Yeast Anticancer Drug Screen. Data for the cln2 rad14 strain (AID 165);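 note: 0% = growth equal to vehicle treated cultures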; conditions: S. cerevisiae cln2 rad14 strain, hits give high values
# How it was run: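 Readout is yeast growth inhibition versus vehicle-treated controls, using a strain with cln2 and rad14 alterations exposed to compound.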
# [5] = NCI Yeast Anticancer Drug Screen. Data for the bub3 strain (AID 167); conditions: S. cerevisiae bub3 mutant strain, hits give high values
# How it was run: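 Whole-cell yeast assay. The mutant strain was incubated with compounds, and growth inhibition was determined by comparison with vehicle-treated cells.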
# [6] = NCI Yeast Anticancer Drug Screen. Data for the mlh1 rad18 strain (AID 175); conditions: S. cerevisiae mlh1 rad18 strain growth inhibition, hits give high values
# How it was run: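 Genetically defined yeast (DNA repair-deficient) exposed to compounds; growth inhibition determined relative to vehicle.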
# [7] = at 5.0 µM (retest, dose inferred, filed as 0.5)
# [8] = at 50.0 µM (retest, dose inferred, filed as 5.0)
Structure (SMILES),"growth inhibition [1, 7] [%]","growth inhibition [1, 8]",growth inhibition ([1]; at 50.0 µM),"growth inhibition [2, 7] [%]","growth inhibition [2, 8]",growth inhibition ([2]; at 50.0 µM),"growth inhibition [3, 7] [%]","growth inhibition [3, 8]",growth inhibition ([3]; at 50.0 µM),"growth inhibition [4, 7] [%]","growth inhibition [4, 8]",growth inhibition ([4]; at 50.0 µM),"growth inhibition [5, 7] [%]","growth inhibition [5, 8]",growth inhibition ([5]; at 50.0 µM),"growth inhibition [6, 7] [%]","growth inhibition [6, 8]",growth inhibition ([6]; at 50.0 µM)
Nc1ccc(SCCCc2c(N)nc(N)nc2N)cc1,-8,4%,57.5%,1,-8%,92.2% (active),27,11%,20.6%,-16,-17%,91.8% (active),-9,-12%,95% (active),6,32%,82.2% (active)
NCC1CCNCC1,2,-6%,-16.7%,-2,-19%,-9.25%,2,3%,-15.2%,0,-6%,16%,-5,1%,3.9%,10,0%,-4%
N#CSc1ccc2nc(NCO)sc2c1,22,97% (active),98.9% (active),7,97% (active),99.3% (active),18,98% (active),99.3% (active),-9,89% (active),96% (active),12,97% (active),95.4% (active),45,97% (active),99.1% (active)
CCCCCCC(/C=C/c1c(Cl)cccc1Cl)=N\O,-4,24%,83.4% (active),-4,46%,91.7% (active),-6,67%,91.3% (active),-1,12%,69.1%,-4,53%,92.8% (active),-10,56%,94.2% (active)
OC1(c2ccccc2)CN(CCl)CC(c2ccccc2)O1 (configuration not stated),-2,7%,-10.6%,0,2%,17.3%,-1,7%,46%,12,15%,10.4%,2,6%,71.8% (active),-2,7%,47.4%
O=C(O)C(Cc1cc(I)c(O)c(I)c1)c1ccccc1 (configuration not stated),-14,29%,60.1%,-1,34%,19.2%,-25,38%,16.8%,-5,41%,32.6%,-4,29%,21.9%,0,45%,57.5%
CS(=O)(=O)OCCN(CCOS(C)(=O)=O)c1ccc(C=Nc2ccc3ccccc3c2)c(Cl)c1,5,22%,10.4%,-203,-3%,23.1%,3,14%,34%,11,-9%,35.4%,0,-9%,5.85%,7,34%,66%
CN(C)Cc1ccc2[nH]c3c(c2c1)CCCC3,4,96% (active),66.8%,11,72% (active),36.6%,2,90% (active),43.7%,0,72% (active),21.2%,1,85% (active),45%,28,93% (active),65.1%
Cc1ccc(C2=CC(=O)/C(=C\C(=O)c3ccc(Cl)cc3)O2)cc1,31,31%,74.9% (active),28,28%,55.5%,17,17%,71.2% (active),38,38%,57%,22,22%,49.5%,37,37%,58%
CCOC(=O)C[P+](c1ccc(C)cc1)(c1ccc(C)cc1)c1ccc(C)cc1,39,96% (active),96.7% (active),17,94% (active),95.6% (active),11,82% (active),95.8% (active),2,82% (active),89.2% (active),21,88% (active),91% (active),6,93% (active),93.5% (active)
O=C(Nc1cccc(C(F)(F)F)c1)O/N=C(/Cl)CCl,3,100% (active),88.5% (active),-19,100% (active),91.7% (active),-51,99% (active),84.7% (active),-8,100% (active),90.5% (active),-38,100% (active),88.8% (active),-9,100% (active),84.2% (active)
CN(C)C(N)=NC#N,25,47%,73.2% (active),22,86% (active),75.7% (active),27,96% (active),51.2%,20,54%,9.65%,29,95% (active),65.2%,33,71% (active),67%
Oc1cccc(NCSc2ccc(Cl)cc2)c1,-4,95% (active),93.3% (active),-3,95% (active),95.2% (active),-9,95% (active),96.2% (active),-5,91% (active),92.5% (active),-3,93% (active),94.1% (active),-1,91% (active),94% (active)
COC(=O)C(=[N+]=[N-])C(=O)c1ccc(Cl)cc1,2,30%,81% (active),2,13%,96.2% (active),2,40%,50.7%,0,19%,44.4%,-14,-14%,28.9%,-3,18%,40.5%
CC[N-]c1nncs1.CC[N-]c1nncs1.CC[N-]c1nncs1.CC[N-]c1nncs1.[Cl][Rh][Cl],-8,95% (active),97.7% (active),43,74% (active),97.8% (active),11,93% (active),98.5% (active),0,77% (active),91% (active),-4,77% (active),95.6% (active),15,95% (active),97.6% (active)
Cc1ccc(S(=O)(=O)Nc2ccc(C)cc2C)cc1,-3,96% (active),85.5% (active),-6,96% (active),54%,-2,97% (active),55.4%,-3,83% (active),32.8%,-1,95% (active),63.4%,-2,95% (active),75.2% (active)
O=c1[nH]ncc(SCc2ccccc2)c1SCc1ccccc1,8,35%,97.2% (active),3,53%,97.9% (active),1,58%,98% (active),8,31%,96.1% (active),14,37%,98.4% (active),8,57%,96.5% (active)
CCOC(=O)C(=O)CC1=Nc2ccccc2SC(c2cccc(C)c2)C1 (configuration not stated),2,81% (active),91.9% (active),-1,98% (active),92.9% (active),7,98% (active),99.2% (active),-2,86% (active),50%,12,98% (active),99.1% (active),2,97% (active),97.5% (active)
FC(F)(F)c1nc2cc(SSc3cc4nc(C(F)(F)F)[nH]c4cc3Cl)c(Cl)cc2[nH]1,1,51%,97.5% (active),-1,85% (active),93.2% (active),0,87% (active),95% (active),-6,91% (active),65.8%,-18,61%,97% (active),-12,97% (active),97.7% (active)
